Source: PubChem BioAssay
Only some compounds are listed: those with a hit (about 11% of all), similar ones and a draw of the others.
HEK293 tox = Cytotoxic Profiling in HEK 293 Cell Line of Diverse Libraries Using Quantitative High-Throughput Screening; AID 1345083, 2018; Potency, µM (top dose mostly 115 µM), without a hit: top-dose activity change, negative = cytotoxicity, most hits filed as inhibitors; HEK 293 viability, ATP luminescence (CellTiter-Glo), 48-72 h; 94,000 tested, 6.6% active; further: nearly all actives have a fitted effect of over 60% in size
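HEK 293 cells seeded at 250 cells/well were exposed to compound for 48 or 72 hr at 37 degree Celsius. Viability taken as ATP content by CellTiter-Glo luminescence.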
3T3 cytotox = Cytotoxic Profiling in NIH 3T3 Cell Line of Diverse Libraries Using Quantitative High-Throughput Screening | NIH 3T3 viability, CellTiter-Glo ATP luminescence, 48-72 h | Potency, µM (series often up to 96.7 µM), inactives show at the highest dose activity change, negative = cytotoxicity, actives largely listed as inhibitors | 94,000 tested, 4.3% active | AID 1345082, 2018; further: nearly all actives have a fitted effect of over 55% in size
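First NIH 3T3 cells are plated at 400 cells/well; next compound is pinned in; then plates incubate 48 or 72 hr at 37 °C; finally CellTiter-Glo is added and luminescence read after 10 min.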
NPR1 antag = Natriuretic polypeptide receptor (hNpr1) antagonism - Primary qHTS; Potency, µM (highest dose often 46.3 µM), inactives show at the top dose activity change, negative = inhibition, hits mostly inhibitors; HEK293 hNpr1 GloSensor cGMP, ANP-stimulated luminescence; Atrial natriuretic peptide receptor 1 (Homo sapiens), P16066; 76,000 tested, 1.6% active; calls by dose curve; further: nearly all actives have a fitted effect of over 60% in size
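Compound pre-incubated 30 min at room temperature on GloSensor-loaded HEK293 cells stably carrying hNpr1 and the pGS-40F cGMP biosensor. Stimulation uses hNppA at 0.1 nM final; luminescence is taken at baseline and 20 min post-agonist.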
Luciferase inh = Firefly luciferase inhibition profiling of diverse chemical library using quantitative high-throughput screening; 76,000 tested, 2.5% active; Potency, µM (series often up to 115 µM), hits mostly inhibitors; AID 1347043, 2019; purified P. pyralis luciferase, luminescence, biochemical; Luciferin 4-monooxygenase (Photinus pyralis), P08659; further: nearly all actives have a fitted effect of over 65% in size
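Inhibitors were tested against purified firefly luciferase in a biochemical, low-substrate format (both substrates at 10uM) and luminescence measured with a CCD imager.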
* marks the source's active call; other numbers are inactive results; i = inactive; ? = inconclusive; nt = no result shown; ! = not confirmed by another sample; [ ] = dose if it differs, or a comment. Unless noted, the call rests on the fitted dose curve; in most records, active means well fitted curve in the direction sought with a large enough effect; inconclusive means small, poorly fitted or top-dose-only effect, or another doubt; inactive means no such curve, though single readings can be large; an effect the other way counts as inactive or inconclusive. On the % scale 0 is the no-effect control and ±100 the full control effect; potency means the concentration at half of the fitted maximal effect.

SMILES | HEK293 tox | 3T3 cytotox | NPR1 antag | Luciferase inh
O=C(NCC1CCCCC1)C1CCN(c2nccc(Nc3ccccc3Cl)n2)CC1 | 35.5µM* | 31.6µM* | nt | nt
O=C(C1=NO[C@@H]2CN(c3ccc(OC(F)(F)F)cc3)C[C@H]12)N1CCOCC1 | ? | ? | -14.2%[70.6 µM] | i
O=[S+]([O-])(c1ccccc1)N1CCNc2cnc(Nc3cccc(F)c3)nc2C1 | 89.1µM* | ? | ? | i
C=CCOc1cccc(-c2nc(C(=O)N(C)Cc3ccco3)cs2)c1 | ? | ? | -13.9% | ?
O=C1Nc2ccccc2CC12CCCN2Cc1ccc(C(F)(F)F)cc1 (stereo not given) | 44.7µM* | ? | nt | nt
CN1CCN(Cc2ccc(-c3cnc4c(OCc5ccccc5)nccn34)cc2)CC1 | ? | ? | ? | 31.6µM*
COc1ccc(C(=O)N2CCCC2C(=O)N2CCC(c3nc4ccncc4[nH]3)CC2)cc1 (stereo not given) | 3.4% | -10.4% | nt | nt
COc1cccc(N2C(=O)NC(=NC3CCCC3)C23CCCN(Cc2cccnc2)C3)c1 (stereo not given) | -15.6% | ? | nt | nt
Cc1ccc2c(n1)N(C)[C@H](CO)CCN(Cc1ccc(C(F)(F)F)cc1)C2 | 35.5µM* | 63.1µM* | -10.6%[70.6 µM] | i
Cc1nn(C)c2nc(NCCCOC3CCCC3)sc12 | 31.6µM* | ? | ? | 35.5µM*
CC(C)(C)C1CCC2(CC1)NC(=O)N(CC(=O)NCc1ccccc1)C2=O (stereo not given) | ? | -24.4% | 3.7% | i
COc1cc(OC)cc(C(=O)N2CCC(c3n[nH]c(=O)n3-c3ccccc3)CC2)c1 | -4.1% | ? | 0.5% | i
CC(C)NC(=O)C[C@@H]1CCNC[C@@H]1Cc1cc(CC2CCCCC2)on1 | ? | 100µM* | -1.3%[70.6 µM] | i
O=C(c1ccccc1F)N1CCCC2(C1)C(=NC1CCCC1)NC(=O)N2c1cccnc1 (stereo not given) | i | -21.1% | nt | nt
CCN1C[C@H]2COc3cc(OC)ccc3[C@H]2N(C(=O)COc2ccccc2)CCC1=O | 1.9% | ? | nt | nt
CC(=O)Nc1cccc(-c2cc3c(ccn3C)c(C(=O)NCc3cccnc3)n2)c1 | ? | 25.1µM* | -21.1%[70.6 µM] | i
CCOc1nccn2c(-c3ccc(CNc4ccc(OC)nc4)cc3)cnc12 | ? | ? | -13.8%[70.6 µM] | 22.4µM*
Cc1ccc(C)c(Cn2c(-c3ccc(Cl)cc3)nc(C)c(CCO)c2=O)c1 | ? | ? | 3.6% | i
CC1(CNCc2ccccc2)COc2ccc(C(=O)NCc3cccs3)cc2N1 (stereo not given) | ? | ? | -11.2%[70.6 µM] | i
COCCCNC(=O)c1cc(-c2cccc(C(F)(F)F)c2)nc2c1cnn2C | -3.6% | -16.9% | nt | nt
COCCN1CCCCCC(O)c2cc(C(=O)NCCN3CCCC3)ccc21 (stereo not given) | ? | ? | 1.6% | i
O=C(Nc1cccnc1)[C@@H]1C[C@H](c2ccc(F)cc2)N(Cc2ccccc2Cl)C1 | 39.8µM* | 44.7µM* | -24.1%[70.6 µM] | i
COc1ccccc1C(=O)N1CCC(N2C(=O)c3c(c(C)nn3-c3ccccc3)C2C)C1 (stereo not given) | 44.7µM* | ? | nt | nt
Cn1ccc2c(C(=O)NCc3cccnc3)nc(-c3ccc(CO)cc3)cc21 | -1.7%[172 µM] | 44.7µM* | 0.4%[70.6 µM] | i
O=C1N(CCc2ccccc2)CCOC12CCN([S+](=O)([O-])c1cccnc1)CC2 | -23.4%[172 µM] | 25.1µM* | 5.7%[70.6 µM] | i
SMILES | HEK293 tox | 3T3 cytotox | NPR1 antag | Luciferase inh
CC1=C[C@@H](CN2CCC(C(N)=O)CC2)[C@H](C(C)C)C[C@H]1Cc1nnc(-c2ccc(N(C)C)cc2)o1 | 39.8µM* | 35.5µM* | 4.7% | i
COC1CN(C(=O)OCc2ccccc2)CCC(=O)N(C)c2ccccc21 (stereo not given) | ? | -27.6%[46.1 µM] | nt | nt
Cc1noc2c(NC(C)C)cc(-c3ccccc3)nc12 | ? | ? | 0.8%[70.6 µM] | i
CCOC(=O)[C@H]1C[C@]2(CCCCN(CCOC(C)=O)C2=O)N(C(=O)c2ccno2)[C@H]1c1ccccc1 | -22.1% | ? | nt | nt
C#CCNC(=O)c1nc(-c2cccc(F)c2)c2cnccn12 | 63.1µM*! | ? | -26.8%[70.6 µM] | i
O=C(c1cn2cc(-c3ccccc3)sc2n1)N1CCOCC1 | 89.1µM* | ? | nt | nt
CCC(=O)N1CCN(c2nc3c(s2)CC(C(=O)Nc2ccc4c(c2)OCO4)CC3)CC1 (stereo not given) | 14.1µM* | ? | 1.8% | i
O=C(C1CCCN(Cc2cccc(-c3ccsc3)c2)C1)N1CCN(Cc2ccccc2)CC1 (stereo not given) | 39.8µM* | 39.8µM* | nt | nt
COC(=O)N1CCCN(c2nccc(Nc3ccc(C)cc3)n2)C1 | 50.1µM* | 35.5µM* | nt | nt
O=c1[nH]c(C2CCCN(Cc3cccc(-c4ccsc4)c3)C2)nc2ccc(F)cc12 (stereo not given) | 22.4µM* | 28.2µM*! | -21.1% | i
Cc1ccc(CN2CCc3nc(C4CC4)nc(-c4ccc(O)cc4)c3CC2)cc1 | ? | ? | -1.6% | i
COc1cccc(-c2cccc(C(=O)N3CCCC3C(=O)N3CCN(C)CC3)c2)c1 (stereo not given) | -20.5% | -17.2% | nt | nt
C#CCNC(=O)C1CCCN1Cc1ccc(-c2cc(C)cc(C)c2)cc1 (stereo not given) | 44.7µM* | ? | nt | nt
CC1(COc2ccccc2)COc2ccc(C(=O)NCc3cccs3)cc2N1 (stereo not given) | 112µM* | ? | -11.2%[70.6 µM] | i
CC(=O)N1CC(N2C(=O)c3c(c(C)nn3-c3ccccc3)C2C(C)C)C1 (stereo not given) | -7.3% | -24.6% | nt | nt
O=C1N(Cc2ccccc2)c2ccccc2C12CCN([S+](=O)([O-])c1ccccc1)C2 (stereo not given) | -27.2% | ? | -14.9% | i
CCc1[nH]c2ccc(CNC(=O)C3CC(=O)Nc4ccccc43)cc2c1C (stereo not given) | ? | ? | -0.1% | 17.8µM*
COCCNC(=O)c1cc(-c2ccccc2OC)c2nncn2n1 | i | -1.7%[138 µM] | nt | nt
CS(=O)(=O)N(Cc1cccnc1)C1CN(C(=O)Nc2ccc3c(c2)OCCO3)C1 | 6.4% | i | 2.0% | 35.5µM*
CN1CCN(C(=O)C[C@@H]2CCNC[C@@H]2Cc2cc(-c3ccccc3)on2)CC1 | -29.5%[172 µM] | ? | -13.4%[70.6 µM] | i
COc1ccc(CN2CCC[C@H]2c2nc(-c3cncnc3N)no2)c(O)c1 | 0.2%[172 µM] | i | 5.5%[70.6 µM] | i
Cc1cc(S(=O)(=O)N2CCC(c3noc(COc4ccc(F)cc4)n3)CC2)ccc1F | 25.1µM* | 35.5µM* | ? | i
CN1C(=O)C2(CCN(C(=O)NC3CCCCC3)CC2)c2ccccc21 | ? | ? | 3.2% | i
CN1C(=O)COC[C@@H]1[C@H](O)c1ccc(NC(=O)c2ccc3c(c2)OCO3)cc1 | -18.9%[172 µM] | -22.5%[174 µM] | 1.5%[70.6 µM] | ?
Cc1ccc(C(=O)N[C@@H]2CN(Cc3ccncc3)C[C@H]2CN(C)C)cc1C | 25.1µM* | -26.4% | 3.0% | i
